Rows were chosen to be rich in hits. Some 3.5% of all compounds tested hit in one or more screens of this group.
GPR151 activ = activates the human receptor GPR151 | hit rate 1% among 650,000 | PathHunter beta-arrestin GPR151 cells, luminescence | activation, % at 11.2 µM; in the data active = activation above about 4.9%
FBW7 act = human FBW7 E3 ligase activation, primary screen; AlphaScreen FBW7–phospho-cyclin E peptide binding, activator screen; normalized activity (activation), % at 26.1 µM; hit rate 0.13% among 650,000; AID 1259310; in the data active = normalized activity above about 1.9%;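 note: purified mutant Fbw7 with reduced substrate affinity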
MITF primary = human MITF inhibition, primary screen. AlphaScreen MITF homodimerization, bead proximity signal. inhibition, % at 2.6 µM. hit rate 0.91% among 650,000; in the data active = inhibition above about 50%
Target sequence (O75030 whole entry, looked up): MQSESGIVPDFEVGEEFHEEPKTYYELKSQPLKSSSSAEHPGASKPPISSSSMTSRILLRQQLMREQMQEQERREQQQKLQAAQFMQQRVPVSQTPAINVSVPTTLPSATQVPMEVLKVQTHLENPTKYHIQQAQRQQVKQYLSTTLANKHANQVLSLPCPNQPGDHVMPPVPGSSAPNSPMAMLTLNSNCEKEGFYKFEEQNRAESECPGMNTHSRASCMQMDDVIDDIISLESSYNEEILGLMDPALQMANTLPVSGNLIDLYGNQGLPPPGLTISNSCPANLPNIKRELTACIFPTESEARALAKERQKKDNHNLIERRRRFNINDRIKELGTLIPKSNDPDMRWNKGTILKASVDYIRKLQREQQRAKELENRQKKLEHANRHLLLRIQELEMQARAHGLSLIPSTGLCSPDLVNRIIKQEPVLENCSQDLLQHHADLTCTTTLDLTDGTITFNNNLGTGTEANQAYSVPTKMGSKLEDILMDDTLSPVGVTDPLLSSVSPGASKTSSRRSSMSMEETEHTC
TEAD-YAP block = TEAD-YAP interaction inhibition; HEK-TIYL cells, TEAD-Gal4/YAP UAS-luciferase luminescence; inhibition, % at 9.12 µM; hit rate 1.4% among 640,000; AID 1259422; in the data active = inhibition above about 32%
A number is an active result; – = inactive; ! = not confirmed by another sample.

SMILES	GPR151 activ	FBW7 act	MITF primary	TEAD-YAP block
O=C1CCC/C(=N\NC(=O)C2COc3ccccc3O2)C1 (centres undefined)	–	–	–	–
COc1ccc(-c2nc(N)n(C(=O)c3ccccc3OC)n2)cc1	–	–	–	40
COc1ccc(CN2CCN(c3ccccn3)CC2)cc1	–	–	–	–
C=CCSc1nc2c(c(=O)[nH]c(=O)n2C)n1Cc1ccccc1Cl	–	–	–	–
O=C(Nc1ccc2oc(-c3ccccc3Cl)nc2c1)c1cc([N+](=O)[O-])ccc1Cl	–	–	–	–
N#CC1=C2SCC(O)(c3ccccc3)N2C(=O)CC1c1cccs1 (centres undefined)	–	–	–	42
CC1=C(C(=O)Nc2ccc(Br)cn2)C(c2cccs2)C2=C(CC(C)(C)CC2=O)N1 (centres undefined)	–	–	–	35.3
Cc1ccc(-c2nc(CSCC(=O)O)c(C)o2)cc1	–	–	–	81
CC1CN(C(=O)c2cccs2)CC(C)O1 (centres undefined)	–	–	–	–
CCCOC(=O)c1ccc(NC(=O)CSc2ccccc2)cc1	–	–	–	–
CC(C)(C)c1ccc(C(=O)NCCOc2ccccc2F)cc1	–	–	–	59
Cc1ccc(S(=O)(=O)c2c(O)cc(C)c(NS(=O)(=O)c3ccc(Br)cc3)c2C)cc1	–	–	63.4	–
CCCCNC(=O)CSc1nc(Nc2ccc3c(c2)OCO3)c2ccccc2n1	–	–	–	–
Cc1ccc(C(=O)Nc2ccc(Sc3ccccc3)cc2)cc1S(=O)(=O)N1CCOCC1	–	–	–	36
COc1ccc(C2C=C(c3ccc(C)cc3)Nc3ncnn32)c(OC)c1OC (centres undefined)	–	–	–	47
CC1=C(C(=O)OCC(C)C)C(c2ccccc2F)C2=C(CC(c3cccs3)CC2=O)N1 (centres undefined)	–	–	–	32.5
Cc1ccnc(NC(c2cc(C)ccc2O)c2ccc3cccnc3c2O)c1 (centres undefined)	–	–	–	–
COc1ccccc1-n1c(CNC(=O)c2ccc(S(=O)(=O)N(C)C)cc2)nnc1SCC(=O)Nc1cc(C)ccc1C	–	–	–	–
Cc1cccc(-c2n[nH]c(=S)n2-c2ccccc2)c1	–	–	–	49
O=c1oc2c(O)c(O)cc3c(=O)oc4c(O)c(O)cc1c4c23	–	–	94!	–
O=C(CCSc1ccccc1)Nc1nc(-c2ccccn2)cs1	–	–	–	–
CCCNC(=O)c1cc(-c2cccc(O)c2)on1	–	–	–	53
CC(=O)NC1CCN(C(=O)Nc2ccccc2)CC1	–	2.1	–	–
COc1ccc(-c2noc(CN(C)CCOc3ccccc3)n2)c(OC)c1OC	–	–	–	–
CC(=O)Nc1ccc(N=Nc2ccc(O)cc2)cc1	–	–	–	56
SMILES	GPR151 activ	FBW7 act	MITF primary	TEAD-YAP block
O=C(c1cc(-c2cccnc2)nc2ccc(Cl)cc12)N1CCN(c2ncccn2)CC1	–	–	–	–
N#Cc1c(Cl)nsc1N/N=C/c1ccccc1	–	–	–	41
CC(=O)NC1=NC(=O)/C(=C\c2ccc(I)o2)S1	–	–	75	–
CC(C)n1cnc2c(NCc3nc4ccccc4[nH]3)nc(N3CCOCC3)nc21	–	–	–	79
COC(=O)c1ccc(CN2CCC(c3nc4ccccc4[nH]3)CC2)cc1	–	–	–	–
CCN(CC)c1nc(NCc2cccnc2)nc(Nc2ccccc2)n1	–	–	–	–
COc1cccc(-n2c(CN3CCSCC3)n[nH]c2=S)c1	–	–	–	–
COc1cccc(Nc2cc(C)nc3ccc(Cl)cc23)c1	–	–	–	44
O=C(COc1ccc([N+](=O)[O-])cc1Br)N/N=C/c1cc(O)ccc1[N+](=O)[O-]	–	–	–	–
COc1cc(-c2noc(C3CC(=O)N(c4ccc(C)cc4C)C3)n2)cc(OC)c1OC (centres undefined)	–	–	–	44.5
Cc1cc2ncn(S(=O)(=O)c3ccc(S(N)(=O)=O)cc3)c2cc1C	–	–	–	–
CCOc1ccc(C2C=C(c3ccc(CC)cc3)Nc3ncnn32)cc1OC (centres undefined)	–	–	–	37
O=c1nc(N/N=C/C=C/c2ccccc2)cn[nH]1	–	–	–	50
COc1ccc(C(=O)/C=C\Nc2cccc(C(=O)O)c2)cc1	–	–	–	40.7
CCCCOc1ccc(C(=O)NO)cc1OC	–	–	–	40
Cc1ccc(-c2nc3ccccc3o2)cc1N	–	–	–	–
CCN(CC)C(=O)c1cn(CCC#N)nc1-c1ccc(F)cc1	–	2.1	–	–
Cc1ccccc1CS(=O)(=O)c1ccc(C(=O)N2CCN(C)CC2)cc1[N+](=O)[O-]	–	–	–	–
O=C(O)CCC(=O)NCc1ccc(CNC(=O)CCC(=O)O)cc1	–	–	–	–
S=c1[nH]c2cc(Cl)ccc2n1C1CCCCC1	–	3.1	–	–
N#Cc1c(NC(=O)CCc2ccccc2)sc2c1CCCC2	–	–	–	47
CNC(=O)c1ccccc1Nc1cc(NC(=O)Cc2ccc(OC)cc2)ncc1C#N	–	–	–	40
O=C(N/N=C\c1ccc(O)cc1)c1ccccn1	–	–	–	42
COc1ccc(-n2nc3ccc(NC(=O)c4cccc(OCc5ccccc5)c4)cc3n2)cc1	–	–	–	–
OC(CN1C2=NCCN2c2ccccc21)c1ccc2c(c1)OCO2 (centres undefined)	–	–	–	55
SMILES	GPR151 activ	FBW7 act	MITF primary	TEAD-YAP block
O=C1NC(=Nc2ccc(O)cc2)S/C1=C/C=C/c1ccco1	–	–	–	37.9
COc1ccc(-c2nc(NCc3nc4ccccc4[nH]3)c3ncn(-c4ccsc4)c3n2)cc1	–	–	–	–
Cc1ccc(OCCN2CCOCC2)c([N+](=O)[O-])c1	–	–	–	–
COc1cccc2c1CC(c1nc3ccc(-c4ccnc(N)n4)cc3[nH]1)CO2 (centres undefined)	–	–	–	50
CN(C)c1cccc(Nc2ccnc3c(-c4cccc(O)c4)cnn23)c1	–	–	–	65
CCC/C=N/NC(=O)c1ccc(O)cc1	–	–	–	–
COc1cc(OC)cc(C(=O)Nn2c(-c3cccc(C)c3)nc3ccccc3c2=O)c1	–	1.9	–	–
COc1cc(/C=N/NC(=O)c2ccccc2NC(=O)c2ccc([N+](=O)[O-])cc2)ccc1O	–	–	–	72
c1cnc2ccc(Nc3nc(Nc4ccc5c(c4)OCO5)c4ncn(-c5ccsc5)c4n3)cc2c1	–	8.5	–	45
CN(C)S(=O)(=O)N1CCC(Oc2ccc(C(=O)NC3CCCCC3)cc2)CC1	–	–	–	–
CCN1CCN(C(=O)CS(=O)Cc2nc(-c3cccc(C)c3)oc2C)CC1 (centres undefined)	–	–	–	–
CC1=NN(c2cccc(C(=O)O)c2)C(=O)/C1=C\c1ccc(-c2ccc(Cl)c(C(=O)O)c2)o1	–	–	74	–
O=C(Cc1cccs1)NCCCCCCNC(=O)Cc1cccs1	–	–	–	–
O=C(Nc1cccc(O)c1)c1noc2c1CCc1ccccc1-2	–	–	–	87
Cc1c(NC2=C(C(=O)c3ccccc3)NS(=O)(=O)c3ccccc32)c(=O)n(-c2ccccc2)n1C	–	–	–	–
